Laboratory results: PubChem BioAssay (EPA / NIEHS)
Values joined by “and” are separate entries in the source; they are usually repeats but may differ in a detail not shown here. Equal entries are not always repeated. The source holds several records for some structures; these can differ, active in one and inactive in another. Active and inactive are the calls of the source. The calls were made as follows: active = hit-call score of the fitted dose curve at least 0.9, where 1 is the maximum; inactive = score below 0.9.

Columns and labels:
Settings in all cases: mRNA level, 48 h; actives raise or lower the signal
[1] = read-out: Insulin Like Growth Factor 1 (IGF1), IGF1 (gene 3479); test: LTEA_HepaRG_IGF1: Life Technologies and Expression Analysis (LTEA) Assay for Insulin Like Growth Factor 1 (IGF1) using HepaRG (AID 2283506)
In short: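 qRT-PCR readout of IGF1 mRNA, normalized to three housekeeping genes, after 48 h chemical exposure of HepaRG cells. Concentrations: 8-point half-log series, top 100 uM, 0.5% DMSO vehicle. Gain or loss fitted against DMSO baseline.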

[2] = read-out: Intercellular Adhesion Molecule 1 (ICAM1), ICAM1 (gene 3383); test: LTEA_HepaRG_ICAM1: Life Technologies and Expression Analysis (LTEA) Assay for Intercellular Adhesion Molecule 1 (ICAM1) using HepaRG (AID 2283507)
In short: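 Readout is qRT-PCR mRNA level, normalized to three housekeeping genes and fitted bidirectionally against 0.5% DMSO vehicle. Human HepaRG cultures received compound for 48 h, top concentration 100 uM with half-log dilutions.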

[3] = read-out: Insulin-like growth factor-binding protein 1 (IGFBP1), IGFBP1 (gene 3484); test: LTEA_HepaRG_IGFBP1: Life Technologies and Expression Analysis (LTEA) Assay for Insulin-like growth factor-binding protein 1 (IGFBP1) using HepaRG (AID 2283508)
In short: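 Thawed HepaRG cells are plated for 48 h, switched to serum-free induction medium, then dosed in duplicate for another 48 h (100 uM top, half-log steps). Lysates in RLT go to qRT-PCR, and gain or loss of signal is fitted relative to vehicle.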

[4] = read-out: Interleukin 6 (IL6), IL6 (gene 3569); test: LTEA_HepaRG_IL6: Life Technologies and Expression Analysis (LTEA) Assay for Interleukin 6 (IL6) using HepaRG (AID 2283509)
In short: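 Changes in IL6 mRNA, up or down relative to 0.5% DMSO controls, were derived from concentration-response curves in human HepaRG cells treated for 48 h at up to 100 uM, with ACTB, GAPDH and POLR2A as normalizers.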

[5] = read-out: Interleukin 6 Receptor (IL6R), IL6R (gene 3570); test: LTEA_HepaRG_IL6R: Life Technologies and Expression Analysis (LTEA) Assay for Interleukin 6 Receptor (IL6R) using HepaRG (AID 2283510);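 as to AC50: TaqMan qRT-PCR signal normalized to ACTB GAPDH and POLR2A housekeeping genes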
In short: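 HepaRG, 48 h exposure, 8-pt half-log series, top 100 uM, 0.5% DMSO vehicle, duplicates. Read-out: TaqMan qRT-PCR of IL6R transcript, housekeeping-gene normalized. Gain or loss fitted relative to DMSO baseline.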

[6] = read-out: Potassium channel subfamily K member 1 (KCNK1), KCNK1 (gene 3775); test: LTEA_HepaRG_KCNK1: Life Technologies and Expression Analysis (LTEA) Assay for Potassium channel subfamily K member 1 (KCNK1) using HepaRG (AID 2283511)
In short: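 Human HepaRG cultures receive test chemicals for 48 h in 0.5% DMSO, top concentration 100 uM with half-log dilutions. Induction or suppression of KCNK1 mRNA relative to DMSO is derived by bidirectional fitting of qRT-PCR data.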

[7] = read-out: Keratin 19 (KRT19), KRT19 (gene 3880); test: LTEA_HepaRG_KRT19: Life Technologies and Expression Analysis (LTEA) Assay for Keratin 19 (KRT19) using HepaRG (AID 2283512)
In short: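 KRT19 transcript levels, measured by Fluidigm qRT-PCR against three housekeeping genes, are fitted for gain or loss of signal relative to DMSO. Human HepaRG cells receive test chemicals (top 100 uM, half-log steps, 0.5% DMSO) for 48 hours.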

[8] = read-out: JUN Transcription Factor, JUN (gene 3725); test: LTEA_HepaRG_JUN: Life Technologies and Expression Analysis (LTEA) Assay for JUN Transcription Factor using HepaRG (AID 2283513)
In short: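 HepaRG, 48 h exposure, 8-pt half-log series top 100 uM, 0.5% DMSO, duplicate. JUN mRNA by qRT-PCR (Fluidigm), housekeeping-normalized (ACTB/GAPDH/POLR2A); bidirectional curve fit vs DMSO baseline.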

[9] = read-out: Lipoprotein lipase (LPL), LPL (gene 4023); test: LTEA_HepaRG_LPL: Life Technologies and Expression Analysis (LTEA) Assay for Lipoprotein lipase (LPL) using HepaRG (AID 2283515)
In short: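 Concentration-response testing used half-log steps from 100 uM in 0.5% DMSO on human HepaRG cells, 48 h, duplicate wells. Phenobarbital 1 mM served as induction control; LPL mRNA was normalized to ACTB, GAPDH, POLR2A.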

[10] = read-out: MicroRNA 122 (MIR122), gene 406906; test: LTEA_HepaRG_MIR122: Life Technologies and Expression Analysis (LTEA) Assay for MicroRNA 122 (MIR122) using HepaRG (AID 2283516); also: the transcript read is the microRNA miR-122
In short: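 qRT-PCR read-out (TaqMan, Fluidigm array), normalized to three housekeeping genes; HepaRG cells dosed 48 h at 8 concentrations up to 100 uM in 0.5% DMSO, duplicate; gain or loss fitted against DMSO baseline.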

[11] = read-out: matrix metalloproteinase-10 (MMP10), MMP10 (gene 4319); test: LTEA_HepaRG_MMP10: Life Technologies and Expression Analysis (LTEA) Assay for matrix metalloproteinase-10 (MMP10) using HepaRG (AID 2283517)
In short: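 In differentiated HepaRG cultures kept in 0.5% DMSO, test chemicals act for 48 h over an eight-point range with a top dose of 100 uM. Expression is then quantified by TaqMan RT-PCR against ACTB, GAPDH and POLR2A.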

MYC, MYC (gene 4609) = test: LTEA_HepaRG_MYC: Life Technologies and Expression Analysis (LTEA) Assay for MYC using HepaRG (AID 2283518)
In short: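 HepaRG, ~100,000 cells/well, collagen I; 48 h plating; serum-free induction medium; 48 h dosing, duplicate, 100 uM top, half-log, 0.5% DMSO; total RNA → qRT-PCR MYC; gain/loss fit vs DMSO.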

[12] = read-out: matrix metalloproteinase-3 (MMP3), MMP3 (gene 4314); test: LTEA_HepaRG_MMP3: Life Technologies and Expression Analysis (LTEA) Assay for matrix metalloproteinase-3 (MMP3) using HepaRG (AID 2283519)
In short: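 Human liver HepaRG cultures received chemicals (top concentration 100 uM, 0.5% DMSO) for 48 h in duplicate. MMP3 mRNA induction or loss was then assessed via TaqMan qRT-PCR with housekeeping-gene normalisation.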

[13] = read-out: Paternally Expressed 10 (PEG10), PEG10 (gene 23089); test: LTEA_HepaRG_PEG10: Life Technologies and Expression Analysis (LTEA) Assay for Paternally Expressed 10 (PEG10) using HepaRG (AID 2283520);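 as to AC50: PEG10 transcript by qRT-PCR normalised to ACTB GAPDH and POLR2A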
In short: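 qRT-PCR read-out: PEG10 mRNA normalised to three housekeeping genes, fitted bidirectionally against 0.5% DMSO vehicle. HepaRG cells received test chemicals for 48 h in serum-free induction medium, 8 points, top 100 uM, half-log steps.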

[14] = read-out: Protein phosphatase 2A (PPP2R4), PTPA (gene 5524); test: LTEA_HepaRG_PPP2R4: Life Technologies and Expression Analysis (LTEA) Assay for Protein phosphatase 2A (PPP2R4) using HepaRG (AID 2283522)
In short: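 HepaRG, 48 h exposure, 8-pt half-log series from 100 uM, 0.5% DMSO vehicle, duplicates. Readout: PPP2R4 mRNA, Fluidigm qRT-PCR, housekeeping-normalized. Bidirectional curve fit vs DMSO baseline.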

[15] = read-out: Phosphatase and tensin (PTEN), PTEN (gene 5728); test: LTEA_HepaRG_PTEN: Life Technologies and Expression Analysis (LTEA) Assay for Phosphatase and tensin (PTEN) using HepaRG (AID 2283523)
In short: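 Expression of PTEN is quantified in the human liver line HepaRG following two days of dosing (top concentration 100 uM, half-log dilutions, 0.5% DMSO). Values derive from bidirectional curve fitting relative to DMSO controls.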

[16] = read-out: solute carrier (SLC22A1), SLC22A1 (gene 6580); test: LTEA_HepaRG_SLC22A1: Life Technologies and Expression Analysis (LTEA) Assay for solute carrier (SLC22A1) using HepaRG (AID 2283524)
In short: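 Transcript induction or suppression of SLC22A1 in human HepaRG cultures is scored after 48 h chemical treatment, with DMSO (0.5%) as baseline for bidirectional fitting. Concentrations span eight half-log points topping at 100 uM.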

[17] = read-out: Pyruvate Dehydrogenase Kinase 4 (PDK4), PDK4 (gene 5166); test: LTEA_HepaRG_PDK4: Life Technologies and Expression Analysis (LTEA) Assay for Pyruvate Dehydrogenase Kinase 4 (PDK4) using HepaRG (AID 2283525)
In short: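 Eight-point, half-log concentration series (max 100 uM, 0.5% DMSO) applied to differentiated HepaRG cells for 48 h in duplicate. Endpoint: PDK4 mRNA induction or repression by qRT-PCR against DMSO baseline.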

[18] = read-out: Nuclear factor NF-kappa-B p105 subunit (Homo sapiens) (UniProt P19838); test: LTEA_HepaRG_NFKB1: Life Technologies and Expression Analysis (LTEA) Assay for Nuclear Factor Kappa B Subunit 1 (NFKB1) using HepaRG (AID 2283521);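 also: TaqMan qRT-PCR transcript normalised to ACTB GAPDH and POLR2A housekeeping genes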
In short: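 Differentiated human HepaRG cells in serum-free induction medium with 0.5% DMSO were exposed for 48 h to eight half-log concentrations, top 100 uM, in duplicate. NFKB1 mRNA measured by Fluidigm TaqMan qRT-PCR, normalised to ACTB, GAPDH and POLR2A; bidirectional fit versus DMSO.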

Measured: AC50

Nuclear factor NF-kappa-B p105 subunit (Homo sapiens), sequence (P19838 whole entry, looked up): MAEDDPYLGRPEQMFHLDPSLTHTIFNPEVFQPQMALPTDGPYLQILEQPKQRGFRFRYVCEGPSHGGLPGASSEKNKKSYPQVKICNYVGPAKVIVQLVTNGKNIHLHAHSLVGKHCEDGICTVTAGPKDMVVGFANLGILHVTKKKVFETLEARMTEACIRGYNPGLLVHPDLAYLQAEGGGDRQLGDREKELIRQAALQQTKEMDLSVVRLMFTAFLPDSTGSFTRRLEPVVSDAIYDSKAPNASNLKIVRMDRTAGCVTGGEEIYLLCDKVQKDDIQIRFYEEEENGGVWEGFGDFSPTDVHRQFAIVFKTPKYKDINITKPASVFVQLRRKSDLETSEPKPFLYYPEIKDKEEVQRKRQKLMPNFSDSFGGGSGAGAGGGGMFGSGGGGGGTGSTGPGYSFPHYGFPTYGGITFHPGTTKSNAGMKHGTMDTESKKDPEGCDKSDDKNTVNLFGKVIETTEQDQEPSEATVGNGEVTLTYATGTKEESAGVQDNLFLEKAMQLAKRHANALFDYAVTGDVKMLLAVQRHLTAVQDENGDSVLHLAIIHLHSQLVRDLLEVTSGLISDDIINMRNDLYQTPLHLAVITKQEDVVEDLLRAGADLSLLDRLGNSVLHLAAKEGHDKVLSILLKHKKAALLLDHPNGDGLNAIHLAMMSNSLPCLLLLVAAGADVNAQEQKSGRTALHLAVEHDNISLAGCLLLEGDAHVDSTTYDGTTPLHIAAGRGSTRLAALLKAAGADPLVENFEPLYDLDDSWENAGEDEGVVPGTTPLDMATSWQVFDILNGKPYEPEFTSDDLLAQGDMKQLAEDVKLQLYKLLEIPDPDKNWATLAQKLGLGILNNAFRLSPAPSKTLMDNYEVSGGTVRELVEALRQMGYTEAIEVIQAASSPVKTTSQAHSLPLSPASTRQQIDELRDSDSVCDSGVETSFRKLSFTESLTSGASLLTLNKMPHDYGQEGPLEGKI

OC(c1ccc(Cl)cc1)(c1cncnc1)c1ccccc1Cl (centres undefined)
active: [1] 37.3 µM | [2] 74.3 µM | [3] 71.9 µM | [4] 73 µM | [6] 50 µM | [9] 50 µM | [10] 73.2 µM | [11] 58.9 µM | MYC, MYC (gene 4609) 80.4 µM | [13] 5.86 µM | [14] 66.4 µM | [16] 81.8 µM | [17] 75.9 µM
inactive: [5] | [7] | [8] | [12] | [15]

N#Cc1nn(-c2c(Cl)cc(C(F)(F)F)cc2Cl)c(N)c1S(=O)C(F)(F)F (centres undefined)
inactive: [2] | [6] | [15]
active: [1] 13.4 µM | [3] 47.7 µM | [4] 44.8 µM | [5] 91.4 µM | [7] 12.6 µM | [8] 50.2 µM | [9] 31.3 µM | [10] 59.2 µM | [11] 30.7 µM | MYC, MYC (gene 4609) 35.1 µM | [12] 50.2 µM | [13] 23.6 µM | [14] 11.5 µM | [16] 19.6 µM | [17] 23.1 µM

COC(=O)C(C)Oc1ccc(Oc2ccc(Cl)cc2Cl)cc1 (centres undefined)
active: [7] 77 µM | [9] 27.6 µM | [13] 10.4 µM | [16] 50 µM | [17] 32.6 µM
inactive: all other assays above

CCCCNC(=O)OCC#CI
not listed: [18]
inactive: all other assays above

Oc1ccccc1-c1ccccc1
not listed: [9] | [18]
inactive: all other assays above

CO/C=C(/C(=O)OC)c1ccccc1Oc1cc(Oc2ccccc2C#N)ncn1
inactive: [5] | [6] | [8] | [14] | [15] | [17]
active: [1] 79.8 µM and 62.8 µM and 74 µM | [2] 83.5 µM and 87.8 µM and 88.9 µM | [3] 63.6 µM and 72.5 µM and 76.7 µM | [4] 81.4 µM and 80.9 µM and 82.8 µM | [7] 61.1 µM and 37.1 µM and 50 µM | [9] 82.4 µM and 82.1 µM and 85.2 µM | [10] 72 µM and 83.7 µM and 74.3 µM | [11] 81 µM and 66.5 µM and 34.6 µM | MYC, MYC (gene 4609) 77.8 µM and 90 µM and 90.3 µM | [12] 83.2 µM and 79.1 µM and 78.9 µM | [13] 27.9 µM and 26.6 µM and 17.5 µM | [16] 78 µM and 70.5 µM and 68.7 µM | [17] 18.6 µM
